Assay [1] addresses T1, Aspartate--tRNA(Asp/Asn) ligase (Mycobacterium tuberculosis (strain ATCC 25618 / H37Rv)) (UniProt P9WFW3).
T1 sequence (whole entry): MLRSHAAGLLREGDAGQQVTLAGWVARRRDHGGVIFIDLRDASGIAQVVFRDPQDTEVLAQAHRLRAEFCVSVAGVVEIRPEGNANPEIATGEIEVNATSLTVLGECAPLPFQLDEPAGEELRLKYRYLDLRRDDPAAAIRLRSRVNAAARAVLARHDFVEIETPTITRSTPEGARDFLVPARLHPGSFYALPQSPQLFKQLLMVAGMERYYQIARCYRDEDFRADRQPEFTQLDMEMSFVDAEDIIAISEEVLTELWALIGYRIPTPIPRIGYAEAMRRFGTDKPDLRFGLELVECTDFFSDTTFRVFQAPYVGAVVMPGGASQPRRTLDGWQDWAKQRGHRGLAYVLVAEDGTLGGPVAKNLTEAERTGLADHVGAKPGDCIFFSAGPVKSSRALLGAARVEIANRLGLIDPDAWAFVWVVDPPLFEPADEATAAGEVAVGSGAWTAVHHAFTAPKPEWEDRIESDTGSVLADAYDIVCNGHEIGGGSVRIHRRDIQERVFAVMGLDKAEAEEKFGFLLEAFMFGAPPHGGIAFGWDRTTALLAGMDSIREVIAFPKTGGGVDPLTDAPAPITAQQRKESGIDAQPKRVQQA
The assay is described as follows: Assay for Asp RNA synthetase-1 from Mycobacterium tuberculosis. The arrangement: scale not given: direction of the effect not stated beside the values. The class given is functional. Conditions: 30 µM.

The target of assay [2] is Shiga toxin 2 (Escherichia coli O157:H7) (UniProt P09385+P09386). The assay is described as follows: E. coli 0.157:H7 Shiga Toxin SOP - stx2 screening assay. Type of assay: functional. The arrangement: scale not given: direction of the effect not stated beside the values. Conditions: 30 µM.

Consider `CN(Cc1cccs1)C(=O)CN1CCCC1Cn1cncn1` (configuration not stated), for which the Percent Effect is 5.56% in assay [1] and -62.3% in assay [2].

For `O=C(NCc1nnc2ccccn12)N1CCc2sccc2C1`, the Percent Effect is -2.69% in assay [1] and 1.75% in assay [2].

Regarding `Cc1nnc(C2Cc3ccccc3CN2Cc2ncc(C(C)(C)C)o2)o1` (configuration not stated), the Percent Effect in assay [1] was 0.807%; in assay [2] it was 8.47%.

Turning to `CNc1cc(N2CCCC2CNCc2ccc(Cl)o2)ncn1` (configuration not stated), the figures for the Percent Effect in assay [1] and in assay [2] were -2.44% and 26.8%, respectively.

`COc1ccc(C2(CNC(C)c3nnc(C)o3)CCCCC2)cc1` (configuration not stated): the Percent Effect in assay [1] is 2.67%; in assay [2], -2.63%.

With `O=C1CC2(CCCNC2)C(=O)N1Cc1ccc(F)cc1` (configuration not stated), the Percent Effect in assay [1] was 3.3%; in assay [2], -4.45%.

Consider `COc1cc2cc(C(=O)O)n(C)c2c(OC)c1OC`, for which the Percent Effect in assay [1] was -3.95%; in assay [2] it was 1.12%.

As for `CS(=O)(=O)N1CCCN(C(=O)c2ccc(Cn3ccccc3=O)o2)CC1`, the Percent Effect is 1.66% in assay [1] and 25% in assay [2].

Turning to `Cc1cnn(CC2CN(CC(=O)Nc3sccc3C#N)CCO2)c1` (configuration not stated), the Percent Effect in assay [1] was -2.83%; in assay [2], 27.5%.

On to `COc1ccc(CC(=O)N2CCc3nnc(N(C)C)cc3C2)cc1F`, for which the Percent Effect is 2.43% in assay [1] and -57.1% in assay [2].

Take `Cc1cncc(C2CCCN(C(=O)c3ccc(C)[nH]c3=O)C2)n1` (configuration not stated): the Percent Effect in assay [1] was 0.25%; in assay [2] it was -13%.

On to `CCc1nc(C2CCCN2CCc2ccccn2)no1` (configuration not stated), for which the Percent Effect in assay [1] is -4.14%; in assay [2] it was -69%.

Consider `O=C(c1ccco1)N1C[C@H]2CCCN(Cc3cccs3)[C@H]2C1`, for which the Percent Effect in assay [1] was 6.24%; in assay [2], -1.93%.

With `CCc1nc(C)c(C(=O)NCCN2CCN(C(C)=O)CC2)s1`, the values for the Percent Effect in assay [1] and in assay [2] were 0.0694% and -21.7%, respectively.

As to `O=C(c1cscn1)N1CCC2(CCN(Cc3cccs3)CC2)C1`, the figures for the Percent Effect in assay [1] and in assay [2] were -4.17% and -7.4%, respectively.

For `CC(=O)NCCNC(=O)N(C)Cc1ccc2c(c1)OCCO2`, the Percent Effect in assay [1] is -4.52%; in assay [2], 15.2%.

Take `CCc1nc(C2CCCN(C(=O)c3cnn(CC)c3)C2)no1` (configuration not stated): the Percent Effect came out at 2.22% in assay [1] and 3.55% in assay [2].

Consider `Cn1cnnc1C1CCCN(C(=O)NCCc2ccccc2F)C1` (configuration not stated), for which the values for the Percent Effect in assay [1] and in assay [2] were -6.03% and 15.6%, respectively.

Regarding `Cc1noc2nc(C3CCN(Cc4ccncc4)CC3)cc(C(F)F)c12`, the Percent Effect is 5.43% in assay [1] and -67.8% in assay [2].

As to `O=C(C(CNCc1ccsc1)c1ccccc1)N1CCOCC1` (configuration not stated), the figures for the Percent Effect in assay [1] and in assay [2] were 4.13% and -22.6%, respectively.

On to `COCCOCC(=O)Nc1ccc(C)cc1F`, for which the Percent Effect was -1.8% in assay [1] and 2.25% in assay [2].

In the case of `Cc1ccsc1[C@@H]1CCN(C(=O)CCC(=O)N2CCCCCC2)C[C@H]1O`, the Percent Effect in assay [1] is -0.418%; in assay [2] it was -23.3%.

With `O=C(CCc1ccsc1)NCC1CCN(c2ccccc2)C1` (configuration not stated), the Percent Effect in assay [1] was 0.529%; in assay [2], -12.3%.

In the case of `COc1ccc(-n2ccc(C(=O)NCCN3CCCCC3C)n2)cc1` (configuration not stated), the Percent Effect in assay [1] is 4.6%; in assay [2], -18.1%.

In the case of `O=C(NCC1CC1)C1=NOC2(CCN(S(=O)(=O)c3cccs3)C2)C1` (configuration not stated), the Percent Effect in assay [1] was 2.15%; in assay [2], -4.25%.

Take `Cn1cc(CN2CCC3(CC2)CC(c2ccncc2)C(=O)N3)cn1` (configuration not stated): the results for the Percent Effect in assay [1] and in assay [2] were 12.5% and -4.24%, respectively.

`CN(C)C[C@H]1OC[C@@H]2CCN(C(=O)c3cccn3C)C[C@@H]21`: the Percent Effect in assay [1] is 0.607%; in assay [2], -9.5%.

For `CC(=O)NCCC(=O)NCc1cccnc1-n1cnc2ccccc21`, the Percent Effect in assay [1] was -1.62%; in assay [2], -2.41%.

In the case of `N#CC1(C(=O)NCCCNc2ccc(C(F)(F)F)cn2)CCCC1`, the Percent Effect in assay [1] worked out at 2.12%; in assay [2], 21.2%.

For `Cc1cc2c(=O)n3c(nc2s1)CCN(Cc1cnn(C)c1C)CC3`, the Percent Effect was -4.72% in assay [1] and 8.81% in assay [2].

Consider `COc1ccc(C)cc1S(=O)(=O)NCC(c1cccn1C)N(C)C` (configuration not stated), for which the Percent Effect was -4.54% in assay [1] and 2.58% in assay [2].

For the molecule `CCc1nc(C2CCCN2CC(=O)Nc2nncs2)no1` (configuration not stated), the values for the Percent Effect in assay [1] and in assay [2] were -0.364% and 2.9%, respectively.

As for `O=C(NCC(F)(F)F)C1CSCN1S(=O)(=O)c1ccc(F)cc1` (configuration not stated), the Percent Effect was -3.86% in assay [1] and -29.9% in assay [2].

As for `c1cnnc(N2CCCC2CNc2ncnc3ccccc23)c1` (configuration not stated), the Percent Effect is 3.45% in assay [1] and -33.7% in assay [2].

As to `CN(CC(=O)N1CCC(C(O)c2ccccc2)CC1)c1cnccn1` (configuration not stated), the Percent Effect in assay [1] was -0.321%; in assay [2], -9.59%.

Regarding `CSc1cc2c(cc1NC(=O)NCC(C)(C)C(N)=O)OCCO2`, the values for the Percent Effect in assay [1] and in assay [2] were 0.408% and -1.68%, respectively.

On to `CCn1cnnc1CNC(=O)N1CCOCC1`, for which the Percent Effect was -11.7% in assay [1] and 7.05% in assay [2].

On to `Cc1cnc2n(c1=O)C(CC(=O)NCc1cc(-c3cccs3)on1)CS2` (configuration not stated), for which the Percent Effect was 1.62% in assay [1] and -30.9% in assay [2].

For the molecule `Cc1cc(S(=O)(=O)N2CCC(S(C)(=O)=O)CC2)ccc1F`, the values for the Percent Effect in assay [1] and in assay [2] were 1.15% and -4.34%, respectively.

As to `CC(Oc1ccccc1C(F)(F)F)C(=O)NCC(N)=O` (configuration not stated), the figures for the Percent Effect in assay [1] and in assay [2] were -3.56% and 11.5%, respectively.

Turning to `CCN1CCN(CC(C)(O)c2cccc(C(F)(F)F)c2)CC1` (configuration not stated), the figures for the Percent Effect in assay [1] and in assay [2] were 3.38% and 6.41%, respectively.

With `O=C(CC1CC1)NCc1cn2c(n1)CN(C(=O)c1cccnc1)CC2`, the Percent Effect in assay [1] was 3.04%; in assay [2], -29.1%.

In the case of `CCOCC(O)CN1CCN(C(=O)c2ccnc(N(C)C)c2)CC1` (configuration not stated), the results for the Percent Effect in assay [1] and in assay [2] were -2.58% and -13.4%, respectively.

Turning to `CN1CCOC(CNCc2cccc(OCc3ccccn3)c2)C1` (configuration not stated), the results for the Percent Effect in assay [1] and in assay [2] were -8.22% and -16.3%, respectively.

Consider `O=C(O)c1c[nH]c2cc(NS(=O)(=O)c3cccc(Cl)c3F)ccc12`, for which the results for the Percent Effect in assay [1] and in assay [2] were 2.61% and 12.3%, respectively.

In the case of `Cc1nc(-c2ccccc2F)sc1C(=O)N1CCN(C)CC1`, the Percent Effect in assay [1] is 1.4%; in assay [2] it was -0.463%.

With `CCN(Cc1cccc(Cl)c1)Cc1nc2c(cnn2C)c(=O)[nH]1`, the Percent Effect is -2.28% in assay [1] and 31.3% in assay [2].

In the case of `COc1ccc(S(=O)(=O)N2CCCC3(CCCN3S(C)(=O)=O)C2)cc1` (configuration not stated), the Percent Effect in assay [1] is -2.13%; in assay [2], 0.605%.

For `CCn1c(C)cc(C(=O)N2CCCC(c3nc(C)no3)C2)c1C` (configuration not stated), the Percent Effect in assay [1] came to 3.31%; in assay [2] it was 9.36%.

Regarding `N#Cc1ccc(OCCN2CCc3c(ncn3C3CC3)C2)cc1`, the Percent Effect is 1.24% in assay [1] and -40.3% in assay [2].

As for `Cc1ccc(C)c(NC(=O)N(C)Cc2cnn(C)c2)c1`, the values for the Percent Effect in assay [1] and in assay [2] were -1.13% and 19.8%, respectively.
